SMILES strings stand for the structures. Some of the results follow. Active and inactive are the calls of the source.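 The calls were made as follows: active = mean inhibition across replicates of 40% or more; inactive = mean inhibition below 40%.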

This assay is described as follows: triacylglycerol accumulation inhibitors, retest, confirmation, cell-based, single concentration, Nile Red fluorescence, H9c2 (AID 651629).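 Also: plate controls were DMSO only wells for no effect and Triacsin C treated wells for full effect.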 Particulars: H9c2 lipid accumulation, at 12.5 µM, hits give high values, cells loaded with 200 µM oleic acid.
`COC(C[C@H](O)CC(=O)COCc1ccccc1)OC`: the inhibition is -3.23% (inactive).
The figure for `CN(C)C(=S)N=c1ssc(=S)n1Cc1ccco1` is 62.1% (active).
The figure for `COc1ccc2sc(-c3ccc(N(C)C)cc3)c(C#CCO)c2c1` is 85.7% (active); for `O=C(Nc1cc2c3c(c1)C1CCCC1CN3CC1CCCC21)c1ccc([N+](=O)[O-])cc1` (stereo unspecified) it is 56.6% (active).
`COc1ccccc1NC1=NC(c2ccc(Cl)cc2)N=C(N)N1` (stereo unspecified): the inhibition is 74.9% (active).
Next, `COc1ccc(CC(=O)Nc2ccc(-c3nnc(-c4ccc(C)cc4)o3)cc2)cc1`: 57.6% (active); `CC(=O)c1cccc(-c2ccc(CN3C(CC(C)C)C(=O)N(Cc4cn(CC5CCCCC5)nn4)CCS3(=O)=O)cc2)c1` (stereo unspecified): 47% (active); `COc1ccc2sc(-c3ccc(S(C)(=O)=O)cc3)c(C#Cc3cncn3C)c2c1`: 74.2% (active).
Turning to `CC(C)C(=O)N1CCC2(CC1)Oc1ccc(F)cc1C(=O)C21CC(c2ccccc2)=NO1` (stereo unspecified), the inhibition was -2.17% (inactive).
As to `COc1cc(NC(=O)c2cncc(-c3ccc(C#N)cc3)c2)cc(C(=O)Nc2cccc(C(F)(F)F)c2)c1`, the inhibition is 39.1% (inactive).
The figure for `CN(C)CC(O)COc1ccc(C(C)(C)c2ccc(OCC(O)CN(C)C)cc2)cc1` (stereo unspecified) is 20.9% (inactive); for `C=CCNC(=S)N/N=C/c1ccc(C)s1` it is 24.3% (inactive); for `O=C(Nc1ccc(-c2csc(Nc3cccc(C(F)(F)F)c3)n2)cc1)c1cccc(C(F)(F)F)c1` it is 66% (active).
Consider `O=C1c2ccccc2C(=O)c2c1cccc2N1CCN(C/C=C/c2ccccc2)CC1`, for which the inhibition is 64% (active).
Next, `Cc1ccc(Sc2cc(N3CCOCC3)nc(-c3ccccc3)n2)cc1`: 62.5% (active).
Next, `COc1ccc(Nc2cc(=O)oc3ccccc23)cc1`: 50.6% (active).
The figure for `CC(=O)c1ccc(Oc2cc(C)nc(-n3nc(C)cc3C)n2)cc1` is 63.2% (active); for `COC(=O)Nc1nc2ccc(Sc3ccccc3)cc2[nH]1` it is 66.1% (active).
As to `COC(=O)c1ccc(NCc2cc(O)ccc2O)cc1`, the inhibition was 29.9% (inactive).
Next, `Cc1ccc(-c2nc3ccccc3[nH]2)cc1NC(=O)c1sc2ccccc2c1Cl`: 35.7% (inactive); `CN(/N=C/c1ccccc1)C(=S)c1ccccc1`: 12.5% (inactive).
For `Cc1ccc(/C=N/NC(=S)Nc2cccc(S(=O)(=O)N(C)C)c2)o1`, the inhibition was 20.8% (inactive).
The figure for `C=CCn1c(SCc2c(C)noc2C)nc2sc3c(c2c1=O)CCC(C)C3` (stereo unspecified) is 49.4% (active).
Next, `COC(=O)c1ccc(-c2c(-c3ccccc3)ncc3cc(OC)c(OC)cc23)cc1`: 13.2% (inactive); `COc1ccccc1C1C2=C(COC2=O)Nc2cc3c(cc21)OCO3` (stereo unspecified): 61.4% (active).
Next, `CCCCN1C(=O)/C(=C/C=C2/C=Cc3ccccc3N2CC)SC1=S`: 127% (active).

By inhibition is commonly meant the drop in the measured response relative to a control, in per cent.

For the origin of these results see PubChem BioAssay AID651629 (Sanford-Burnham Center for Chemical Genomics, 2012).
